The record followed here is PubChem BioAssay (NCI).

Holding throughout (test): NCI-60 one-dose screen, 48 h (100 = growth as untreated, 0 = no growth, -100 = all killed)
The test system of one test is SK-MEL-2 melanoma. The note with it: 10 µM unless noted.
Another test relates to SN12C renal. Particulars: 10 µM unless noted.
Another test has as its system UO-31 renal. Particulars: 10 µM unless noted.
In a further test the test system is ACHN renal. Particulars: 10 µM unless noted.
In the next test the test system is CAKI-1 renal. The note with it: 10 µM.
The test system of the next test is A498 renal. Particulars: 10 µM unless noted.
A further test has as its system CCRF-CEM leukemia. The note with it: 10 µM unless noted.
In the next test the test system is MOLT-4 leukemia. The note with it: 10 µM unless noted.
For another test, the system named is SR leukemia. Particulars: 10 µM unless noted.
The test system of another test is RPMI-8226 leukemia. The note with it: 10 µM unless noted.
The test system of another test is OVCAR-8 ovarian. Particulars: 10 µM unless noted.
For another test, the system named is OVCAR-5 ovarian. The note with it: 10 µM unless noted.
Another test relates to OVCAR-4 ovarian. The note with it: 10 µM unless noted.
For a further test, the system named is SK-OV-3 ovarian. The note with it: 10 µM unless noted.
A further test relates to IGROV1 ovarian. Particulars: 10 µM unless noted.
The next test concerns OVCAR-3 ovarian. Particulars: 10 µM unless noted.
A further test has as its system HS 578T breast. Particulars: 10 µM unless noted.
A further test relates to NCI/ADR-RES ovarian. Particulars: 10 µM unless noted.
A further test relates to TK-10 renal. Particulars: 10 µM unless noted.

About 83,000 compounds went through this panel and 20% of them were active in at least one assay; those are over-represented in the sample as a whole.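 96-well plates, one dose, 48 hours. Percent growth reported; active if below 10.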 A number with no mark means an inactive call. Active and inactive are the calls of the source.

For the molecule `COc1ccc(-c2nnc(SCC(=O)N3CCN(c4cc5c(cc4F)c(=O)c(C(=O)O)cn5C4CC4)CC3)o2)cc1OC`, the growth in the test with SK-MEL-2 melanoma was 103%; in the test on SN12C renal it was 97.6%; with UO-31 renal, 93.7%; with ACHN renal, 102%; in the test with CAKI-1 renal it was 97.1%; with A498 renal, 96.7%. For the same molecule, the growth is 82.6% in the test on CCRF-CEM leukemia; 77.4% in the test with MOLT-4 leukemia; 90.6% in the test on SR leukemia; 90.1% in the test with RPMI-8226 leukemia; 96.9% in the test with OVCAR-8 ovarian; 96.2% in the test with OVCAR-5 ovarian. The growth in the test on OVCAR-4 ovarian was 103%; in the test with SK-OV-3 ovarian, 84.2%; with IGROV1 ovarian it was 97.1%; in the test with OVCAR-3 ovarian, 111%; in the test with HS 578T breast, 101%; in the test with NCI/ADR-RES ovarian, 98.1%.

On to `O=C(O)c1ccc(-n2cc(/C=N/Nc3ccccc3F)c(-c3ccc(O)cc3)n2)cc1`, for which the growth in the test on SK-MEL-2 melanoma was 91.5%; in the test on SN12C renal, 103%; with UO-31 renal it was 49.1%; with TK-10 renal it was 102%; in the test with A498 renal, 72.5%; in the test with CCRF-CEM leukemia, 41.5%. The growth is 39.1% with MOLT-4 leukemia; 73.6% with SR leukemia; 59.1% with RPMI-8226 leukemia; 88.4% in the test on OVCAR-8 ovarian; 80.9% in the test on OVCAR-5 ovarian; 94.8% with OVCAR-4 ovarian. Further, the growth is 81% with IGROV1 ovarian, 82.7% in the test on OVCAR-3 ovarian, 92.4% with HS 578T breast and 80% with NCI/ADR-RES ovarian.

As for `COc1ccc(-c2nnc(NC(=O)CN3CCN(c4cc5c(cc4F)c(=O)c(C(=O)O)cn5C4CC4)CC3)s2)cc1OC`, the growth in the test on SK-MEL-2 melanoma was 102%; in the test on SN12C renal, 95.5%; in the test on UO-31 renal it was 89.4%; in the test on ACHN renal, 109%; in the test with CAKI-1 renal, 104%; in the test with A498 renal it was 80.5%. The growth in the test with CCRF-CEM leukemia was 98.9%; in the test with MOLT-4 leukemia, 93%; in the test on SR leukemia it was 102%; in the test on RPMI-8226 leukemia, 102%; in the test on OVCAR-8 ovarian, 98.4%; in the test with OVCAR-5 ovarian it was 106%. Besides, the growth in the test on OVCAR-4 ovarian was 104%; in the test with SK-OV-3 ovarian, 98.6%; in the test with OVCAR-3 ovarian, 106%; in the test on HS 578T breast, 91.5%.

For the molecule `CN(C)CC/C=C1\c2ccccc2Sc2ccc(Cl)cc21`, the growth in the test on SK-MEL-2 melanoma is 89.6%; in the test on SN12C renal, 48%; with UO-31 renal, 41.3%; in the test with TK-10 renal it was 75.8%; in the test on CAKI-1 renal, 52.7%; with A498 renal, 89.5%. Further, the growth was 59.4% in the test on CCRF-CEM leukemia; 44.8% with MOLT-4 leukemia; 62% in the test with SR leukemia; 72% in the test with RPMI-8226 leukemia; 69.2% in the test with OVCAR-8 ovarian; 69.9% in the test with OVCAR-4 ovarian. In addition, the growth in the test with IGROV1 ovarian was 53.8%; in the test on OVCAR-3 ovarian, 74.4%; in the test on HS 578T breast, 65.6%; with NCI/ADR-RES ovarian, 63.2%.

For `CCCCC(=O)Nc1nc2ccc(SCCC)cc2s1`, the growth in the test on SK-MEL-2 melanoma was 50.1%; with SN12C renal, 50.1%; in the test on UO-31 renal, 37.5%; with ACHN renal, 75.1%; in the test on A498 renal it was 9.34% (active); in the test on CCRF-CEM leukemia, 44%. Also, the growth is 29.8% with MOLT-4 leukemia; 6.63% (active) with SR leukemia; 15.7% in the test on RPMI-8226 leukemia; 56.7% with OVCAR-8 ovarian; 69% in the test on OVCAR-5 ovarian; 81.1% with OVCAR-4 ovarian. Moreover, the growth is 66% in the test on SK-OV-3 ovarian, 54.2% in the test with IGROV1 ovarian, 48.9% in the test with HS 578T breast and 13% with NCI/ADR-RES ovarian.

As to `CCCCCCCC(=O)SCC/C=C/[C@@H]1CC(=O)NCc2nc(cs2)C2=N[C@@](C)(CS2)C(=O)N[C@@H](C(C)C)C(=O)N1`, the growth was -34.7% (active) in the test on SK-MEL-2 melanoma; 35.5% in the test with SN12C renal; 18.9% with UO-31 renal; 7.25% (active) with ACHN renal; -50.3% (active) in the test with A498 renal; 21.3% in the test on CCRF-CEM leukemia. Moreover, the growth was 9.36% (active) with MOLT-4 leukemia; 6.51% (active) in the test on SR leukemia; -6.34% (active) in the test on RPMI-8226 leukemia; 5.08% (active) in the test with OVCAR-8 ovarian; 22.5% in the test on OVCAR-5 ovarian; 31% in the test with OVCAR-4 ovarian. Also, the growth was -4.42% (active) with SK-OV-3 ovarian; 0.908% (active) in the test on IGROV1 ovarian; -7.56% (active) with OVCAR-3 ovarian; 11.5% in the test with HS 578T breast; 84.5% with NCI/ADR-RES ovarian.

Turning to `O=c1c2ccccc2sc2c(N3CCCC3)nc3ccccc3c12`, the growth was 127% with SK-MEL-2 melanoma; 91.3% in the test with SN12C renal; 97% with UO-31 renal; 98.6% in the test on ACHN renal; 73% in the test on A498 renal; 92.1% in the test with CCRF-CEM leukemia. In addition, the growth in the test with MOLT-4 leukemia is 102%; with SR leukemia, 81.5%; in the test with RPMI-8226 leukemia, 92.8%; with OVCAR-8 ovarian it was 93.6%; with OVCAR-5 ovarian, 112%; with OVCAR-4 ovarian, 95.2%. The growth in the test with SK-OV-3 ovarian is 118%; in the test with IGROV1 ovarian, 85.8%; in the test on OVCAR-3 ovarian it was 107%; in the test on HS 578T breast, 89.6%; in the test on NCI/ADR-RES ovarian, 102%.

On to `CCCCn1c(-c2cccc(OC)c2)nc2cc(OC)c(OC)cc2c1=O`, for which the growth with SK-MEL-2 melanoma was 101%; in the test on SN12C renal it was 98.1%; in the test on UO-31 renal, 80.6%; in the test on TK-10 renal it was 215%; with ACHN renal it was 97.8%; in the test with A498 renal, 110%. In addition, the growth with CCRF-CEM leukemia is -22.6% (active); in the test with MOLT-4 leukemia, 69.8%; in the test with SR leukemia it was 75.1%; in the test on RPMI-8226 leukemia it was 58.9%; with OVCAR-8 ovarian, 118%; in the test with OVCAR-5 ovarian it was 101%. Moreover, the growth was 108% in the test with OVCAR-4 ovarian; 119% in the test with SK-OV-3 ovarian; 89.2% with IGROV1 ovarian; 113% in the test with OVCAR-3 ovarian; 104% in the test with HS 578T breast; 94.2% in the test with NCI/ADR-RES ovarian.

With `CC(C)(C)OC(=O)N1CC(Cn2cc(C(F)(F)F)c3c(Cl)ncnc32)C1`, the growth is -77.4% (active) in the test on SK-MEL-2 melanoma; -25.4% (active) with SN12C renal; -95.1% (active) in the test with UO-31 renal; 115% in the test with TK-10 renal; 73.5% in the test with ACHN renal; 34.2% with A498 renal. Further, the growth with CCRF-CEM leukemia was -26.6% (active); in the test on MOLT-4 leukemia, -37.5% (active); in the test on SR leukemia, -60.9% (active); with RPMI-8226 leukemia, -48.4% (active); in the test on OVCAR-8 ovarian, -72.4% (active); in the test with OVCAR-5 ovarian, 112%. Moreover, the growth in the test on OVCAR-4 ovarian was 81.6%; in the test on SK-OV-3 ovarian, -24.4% (active); in the test with IGROV1 ovarian, -79.1% (active); in the test with OVCAR-3 ovarian, -49.9% (active); in the test on HS 578T breast, -9.74% (active); in the test on NCI/ADR-RES ovarian, 77.7%.

On to `Cc1c(C(C)(C)C)cc(C(C)(C)C)c2c1CN(C)CO2`, for which the growth was 96.7% in the test on SK-MEL-2 melanoma; 107% with SN12C renal; 97% in the test with UO-31 renal; 102% with TK-10 renal; 106% with A498 renal; 93.7% with CCRF-CEM leukemia. In addition, the growth was 109% in the test with MOLT-4 leukemia; 103% in the test with SR leukemia; 110% in the test on RPMI-8226 leukemia; 105% in the test on OVCAR-8 ovarian; 110% in the test on OVCAR-5 ovarian; 105% in the test on OVCAR-4 ovarian. Further, the growth is 102% in the test on SK-OV-3 ovarian; 114% in the test with IGROV1 ovarian; 102% with OVCAR-3 ovarian; 105% with HS 578T breast; 99.5% in the test on NCI/ADR-RES ovarian.

Take `CC1=C2C(=C[C@@](C)(CO)[C@@H]2OC(=O)N(C)CCN(C)C(=O)OC(C)(C)C)C(=O)[C@](C)(O)C12CC2`: the growth in the test on SK-MEL-2 melanoma is 71.4%; in the test on SN12C renal, 73%; in the test with UO-31 renal it was -60.4% (active); in the test with TK-10 renal, 68.1%; in the test on ACHN renal, -52.5% (active); in the test on A498 renal, 97%. Besides, the growth in the test with CCRF-CEM leukemia is 74.6%; with MOLT-4 leukemia it was 89.7%; in the test with SR leukemia it was 50.6%; in the test on RPMI-8226 leukemia it was 48%; in the test with OVCAR-8 ovarian, 36.6%; with OVCAR-5 ovarian, 19.2%. Further, the growth in the test on OVCAR-4 ovarian was 43.8%; in the test on IGROV1 ovarian it was 9.25% (active); in the test with OVCAR-3 ovarian it was 3.63% (active); with HS 578T breast, 93.9%; in the test with NCI/ADR-RES ovarian, 10.7%.
